From PubChem BioAssay (NCATS)
Results filed as inconclusive are left out. A call without a number means that no potency is given here. Values without a mark were called inactive. Active and inactive are the calls of the source. Calls follow the shape of the dose curve; as a rule, active = well fitted curve in the direction sought with a large enough effect; inconclusive = small, poorly fitted or top-dose-only effect, or another doubt; inactive = no such curve, though single readings can be large; an effect the other way counts as inactive or inconclusive.

Legend:
[1] = biological target: Tumor susceptibility gene 101 protein (Homo sapiens) (UniProt Q99816); test: qHTS Assay for Iinhibitors of HIV-1 Budding by Blocking the Interaction of PTAP/TSG101: Hit Validation (AID 651600); also: potency is read from the fitted curve at half-maximal effect; nearly all actives have a fitted effect of over 70% in size
Summary of the method: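 Displacement of a FITC-labeled PTAP-motif peptide (50 nM) from the Tsg101 binding domain (10 uM) was monitored by fluorescence polarization after a 20 min room-temperature incubation.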

[2] = biological target: Rap guanine nucleotide exchange factor 3 (Homo sapiens) (UniProt O95398); test: Confirmatory qHTS for antagonist of cAMP-regulated guanine nucleotide exchange factor 3 (EPAC1) (AID 1645880); details: EPAC1 Rap1B-BODIPY-GDP exchange, fluorescence; activity, negative = inhibition: at 115 µM (top of the series); also: nearly all actives have a fitted effect of over 55% in size; also: potency is read from the fitted curve at half-maximal effect
Summary of the method: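 Nucleotide exchange uses 100 nM EPAC1, 250 nM RAP1B-BODIPY-GDP and 50 uM GDP, with compounds in a concentration-titration series. After 5 min at room temperature, fluorescence (480 nm ex/540 nm em) is read every 5 min for 30 min. Data are normalized to control ATA and DMSO.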

[3] = biological target: Rap guanine nucleotide exchange factor 3 (Homo sapiens) (UniProt O95398); test: Confirmatory qHTS for agonist of cAMP-regulated guanine nucleotide exchange factor 3 (EPAC1) (AID 1645881); also: nearly all actives have a fitted effect of over 75% in size; also: potency is read from the fitted curve at half-maximal effect
[4] = biological target: Rap guanine nucleotide exchange factor 4 (Homo sapiens) (UniProt Q8WZA2); test: Confirmatory qHTS for antagonist of cAMP-regulated guanine nucleotide exchange factor 4 (EPAC2) (AID 1645885); also: nearly all actives have a fitted effect of over 25% in size; also: potency is read from the fitted curve at half-maximal effect
[5] = biological target: Rap guanine nucleotide exchange factor 3 (Homo sapiens) (UniProt O95398); test: Counterscreen qHTS for antagonist of cAMP-regulated guanine nucleotide exchange factor 3 (EPAC1) (AID 1645888);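 also: fluorescence loss as bound BODIPY-GDP is released from Rap1B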
Summary of the method: (§1)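 Measured: fluorescence of BODIPY-GDP bound to Rap1B, which falls as exchange proceeds. Conditions include 50 uM competing GDP, 5 and 30 min reads, and a later cAMP challenge for antagonist detection.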

[6] = biological target: Rap guanine nucleotide exchange factor 3 (Homo sapiens) (UniProt O95398); test: Counterscreen qHTS for agonist of cAMP-regulated guanine nucleotide exchange factor 3 (EPAC1) (AID 1645889); also: nearly all actives have a fitted effect of over 40% in size; also: potency is read from the fitted curve at half-maximal effect
Summary of the method: as §1

[7] = qHTS for Inhibitors of the vitamin D receptor (VDR): Hit Validation using a Texas Red Assay (AID 602201); also: potency is read from the fitted curve at half-maximal effect
Summary of the method: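 Fluorescence polarization (Ex 595/Em 615 nm) of Texas Red (7 nM) with 1.5 uM VDR-LBD and LG19078 (final concentrations). Compounds were incubated for 2 hours at room temperature.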

Tumor susceptibility gene 101 protein (Homo sapiens), sequence (Q99816 whole entry, looked up, the tested form may be a part): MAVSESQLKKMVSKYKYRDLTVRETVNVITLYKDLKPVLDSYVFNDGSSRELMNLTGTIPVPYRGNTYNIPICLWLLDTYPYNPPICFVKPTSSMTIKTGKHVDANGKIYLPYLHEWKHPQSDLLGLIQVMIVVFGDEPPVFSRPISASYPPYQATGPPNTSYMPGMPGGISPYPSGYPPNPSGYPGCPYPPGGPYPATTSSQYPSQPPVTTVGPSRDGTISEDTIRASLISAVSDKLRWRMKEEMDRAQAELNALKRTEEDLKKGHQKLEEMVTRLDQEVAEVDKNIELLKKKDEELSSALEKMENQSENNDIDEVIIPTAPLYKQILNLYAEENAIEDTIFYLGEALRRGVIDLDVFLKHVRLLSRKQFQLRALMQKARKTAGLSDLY
Rap guanine nucleotide exchange factor 4 (Homo sapiens), sequence (Q8WZA2 whole entry, looked up): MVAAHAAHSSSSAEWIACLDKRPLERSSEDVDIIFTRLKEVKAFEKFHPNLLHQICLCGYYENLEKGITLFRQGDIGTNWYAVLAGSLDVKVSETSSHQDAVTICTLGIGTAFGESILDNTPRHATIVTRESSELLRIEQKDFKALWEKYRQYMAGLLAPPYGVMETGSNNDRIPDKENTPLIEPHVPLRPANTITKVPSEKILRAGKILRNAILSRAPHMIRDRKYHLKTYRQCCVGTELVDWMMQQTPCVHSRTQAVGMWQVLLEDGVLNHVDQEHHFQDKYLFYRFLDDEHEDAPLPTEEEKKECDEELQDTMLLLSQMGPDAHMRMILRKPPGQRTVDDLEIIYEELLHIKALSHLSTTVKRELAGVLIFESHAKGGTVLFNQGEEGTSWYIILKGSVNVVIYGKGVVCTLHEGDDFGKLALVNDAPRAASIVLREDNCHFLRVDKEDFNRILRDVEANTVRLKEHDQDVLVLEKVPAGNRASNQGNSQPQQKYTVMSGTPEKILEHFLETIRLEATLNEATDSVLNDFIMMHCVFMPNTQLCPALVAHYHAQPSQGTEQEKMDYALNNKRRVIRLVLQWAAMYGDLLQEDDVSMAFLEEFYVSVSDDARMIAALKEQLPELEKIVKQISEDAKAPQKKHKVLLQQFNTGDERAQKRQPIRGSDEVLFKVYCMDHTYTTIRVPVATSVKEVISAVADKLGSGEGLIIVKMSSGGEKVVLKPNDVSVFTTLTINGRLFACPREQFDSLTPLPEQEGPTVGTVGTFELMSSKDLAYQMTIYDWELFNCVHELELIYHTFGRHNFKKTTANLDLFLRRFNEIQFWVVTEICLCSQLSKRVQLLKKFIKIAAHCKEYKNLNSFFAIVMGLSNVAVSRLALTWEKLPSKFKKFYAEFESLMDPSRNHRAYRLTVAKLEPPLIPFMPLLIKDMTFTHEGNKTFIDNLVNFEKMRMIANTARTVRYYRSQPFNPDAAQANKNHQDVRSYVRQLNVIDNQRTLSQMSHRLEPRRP
Rap guanine nucleotide exchange factor 3 (Homo sapiens), sequence (O95398 whole entry, looked up): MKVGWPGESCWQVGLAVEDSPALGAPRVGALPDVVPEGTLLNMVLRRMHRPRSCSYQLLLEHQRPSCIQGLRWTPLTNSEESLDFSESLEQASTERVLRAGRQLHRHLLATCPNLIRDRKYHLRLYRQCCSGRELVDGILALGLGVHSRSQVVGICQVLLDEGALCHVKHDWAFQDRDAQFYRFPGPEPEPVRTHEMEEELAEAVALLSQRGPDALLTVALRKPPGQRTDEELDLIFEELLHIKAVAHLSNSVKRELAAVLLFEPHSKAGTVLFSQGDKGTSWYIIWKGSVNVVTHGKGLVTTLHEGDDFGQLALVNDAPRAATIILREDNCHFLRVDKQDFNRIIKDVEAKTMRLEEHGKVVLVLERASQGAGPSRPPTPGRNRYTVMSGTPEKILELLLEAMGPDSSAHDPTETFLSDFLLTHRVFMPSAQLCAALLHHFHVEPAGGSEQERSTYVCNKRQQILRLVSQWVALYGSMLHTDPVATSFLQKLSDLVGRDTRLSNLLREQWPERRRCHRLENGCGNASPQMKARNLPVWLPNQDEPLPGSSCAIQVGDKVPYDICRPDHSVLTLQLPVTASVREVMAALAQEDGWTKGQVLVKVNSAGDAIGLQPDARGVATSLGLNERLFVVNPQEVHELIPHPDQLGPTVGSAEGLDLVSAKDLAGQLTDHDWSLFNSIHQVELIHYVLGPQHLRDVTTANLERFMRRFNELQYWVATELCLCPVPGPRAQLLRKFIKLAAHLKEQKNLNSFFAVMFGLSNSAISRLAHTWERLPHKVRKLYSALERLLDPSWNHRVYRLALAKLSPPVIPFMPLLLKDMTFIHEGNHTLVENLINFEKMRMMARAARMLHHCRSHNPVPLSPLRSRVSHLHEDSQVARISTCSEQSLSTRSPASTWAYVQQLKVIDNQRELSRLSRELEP

Q: For `CCc1ccc[n+](-c2[nH]c(=O)sc2/C=N/NC([S-])=Nc2ccccc2)c1`, which Potency [1] is on record?
A: 14.6 µM (active)

Q: What about the Potency [2] of the same compound?
A: inactive

Q: And the Potency [3]?
A: inactive

Q: And the Potency [4]?
A: inactive

Q: What about the Potency [5] of the same compound?
A: inactive

Q: What about the Potency [6] of the same compound?
A: 50.1 µM (active)

Q: For `COc1cc(N)ccc1-c1cc2ccccc2oc1=O`, which Potency [2] is on record?
A: inactive

Q: And the Potency [3]?
A: inactive

Q: What about the Potency [5] of the same compound?
A: inactive

Q: Which results are given for `C=C(C)Cn1c(C)cc(C)c(S(=O)(=O)c2ccccc2C)c1=O`?
A: Potency [2]: inactive; Potency [3]: inactive; activity change, negative = inhibition [5]: -6.66% [at 30.8 µM]

Q: Which Potency [2] does the source give for `CCOC(=O)Nc1ccccc1C(=O)Nc1cc(C)cc(C)c1` here?
A: inactive

Q: And the Potency [3]?
A: inactive

Q: And the Potency [4]?
A: inactive

Q: And the Potency [6]?
A: 0.631 µM (active)

Q: Which results are given for `COc1ccc(/C=C/C(=O)c2ccc(Cl)cc2)c(OC)c1`?
A: Potency [2]: inactive; Potency [3]: inactive; Potency [5]: inactive

Q: What does the source list for `COc1ccc2c(c1)Cc1sc(NC(=O)c3cccc(C)c3)nc1-2`?
A: Potency [7]: 10 µM (active); Potency [2]: 84.9 µM (active); Potency [3]: inactive; Potency [4]: inactive; Potency [5]: inactive

Q: With `CCOc1ccc(-c2cccc(NC(=O)c3ccco3)c2)nn1` as the compound, how does the Potency [2] read?
A: inactive

Q: What about the Potency [3] of the same compound?
A: inactive

Q: And the Potency [4]?
A: 84.9 µM (active)

Q: What about the Potency [5] of the same compound?
A: inactive

Q: What about the Potency [6] of the same compound?
A: inactive

Q: Which Potency [2] does the source give for `CCc1ccc([C@@H]2CC=C(C(=O)O)[C@H](c3ccc(Cl)cc3)N2S(=O)(=O)c2ccc(C)cc2)cc1` here?
A: 50.1 µM (active)

Q: What about the Potency [3] of the same compound?
A: inactive

Q: And the activity change, negative = inhibition [5]?
A: -9.33% [at 30.8 µM]

Q: What does the source list for `COc1ccc(C2CC(=O)Oc3ccc(OC)cc32)cc1` (stereo not drawn)?
A: Potency [2]: inactive; Potency [3]: inactive; activity change, negative = inhibition [5]: -2.08% [at 30.8 µM]

Q: Which Potency [2] does the source give for `COC(=O)[C@@H]1CC[C@@](C)(c2ccc(OC)cc2)C1(C)C` here?
A: inactive

Q: And the Potency [3]?
A: inactive

Q: What about the activity change, negative = inhibition [5] of the same compound?
A: 8.1% [at 30.8 µM]

Q: Which results are given for `COC(=O)c1ccc2nc(-c3ccc(F)cc3)c(Cc3ccsc3)n2c1`?
A: Potency [2]: inactive; Potency [3]: inactive; activity change, negative = inhibition [5]: -9.08% [at 30.8 µM]

Q: Which results are given for `Nc1cccc2c(O)cc(S(=O)(=O)O)cc12`?
A: Potency [1]: 18.3 µM (active); Potency [2]: 13.5 µM (active); Potency [3]: 50.1 µM (active); Potency [4]: 0.757 µM (active); Potency [5]: inactive

Q: With `COc1ccc(Cl)cc1NC(=O)CN1c2ccccc2CC1C` (stereo not drawn) as the compound, how does the Potency [2] read?
A: inactive

Q: What about the Potency [3] of the same compound?
A: inactive

Q: And the Potency [5]?
A: inactive

Q: What does the source list for `CCn1cc(C=C2C(=O)c3ccccc3C2=O)c2ccccc21`?
A: Potency [1]: 14.6 µM (active); Potency [2]: inactive; Potency [3]: inactive; Potency [4]: inactive; Potency [5]: inactive; Potency [6]: inactive

Q: With `CC(=O)N1N=C2c3ccccc3CCC2C1c1cccs1` (stereo not drawn) as the compound, how does the Potency [2] read?
A: inactive

Q: And the Potency [3]?
A: inactive

Q: And the activity change, negative = inhibition [5]?
A: -17.6% [at 30.8 µM]
